Consider 11 compounds from the supplement of paper PMC6089552.

The campaign covered roughly 3,200 compounds. About 300 (9.4%) showed activity. This excerpt belongs to a sample that is enriched for actives.

This assay has as its system A673/TR/shEF. The experiment in a line: cell viability (LOESS-normalised, relative to median of negative controls) (log2 ratio); higher = more viable cells (less compound effect), active = hit call of the paper (over 3 MAD below the median). Particulars: treatment time: 72 h. The method, boiled down:
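Viability of A673/TR/shEF Ewing sarcoma cells was determined by CellTiter-Glo luminescence. The cells, at 1,500 per well in 384-well plates, were grown with or without doxycycline from 24 h before compound addition to switch on EWS-FLI1 shRNA knockdown, then exposed for three days to library compounds at two or more concentrations or to DMSO controls. Signals were LOESS-corrected plate by plate, normalised to the negative-control median and log2-transformed.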

Where [1] appears, read: 0.025 µM, library screen: screen1, EWS-FLI1 expression: high (no doxycycline).
Setting [2] is: 0.025 µM, library screen: screen1, EWS-FLI1 expression: low (doxycycline-induced shRNA knockdown).
Setting [3] is: 0.25 µM, library screen: screen1, EWS-FLI1 expression: high (no doxycycline).
Setting [4] is: 0.25 µM, library screen: screen1, EWS-FLI1 expression: low (doxycycline-induced shRNA knockdown).
Where [5] appears, read: 0.25 µM, library screen: screen2, EWS-FLI1 expression: high (no doxycycline).
Where [6] appears, read: 0.25 µM, library screen: screen2, EWS-FLI1 expression: low (doxycycline-induced shRNA knockdown).
[7] abbreviates: 2.5 µM, library screen: screen1, EWS-FLI1 expression: high (no doxycycline).
Where [8] appears, read: 2.5 µM, library screen: screen1, EWS-FLI1 expression: low (doxycycline-induced shRNA knockdown).
Setting [9] is: 2.5 µM, library screen: screen2, EWS-FLI1 expression: high (no doxycycline).
The mark [10] stands for this setting: 2.5 µM, library screen: screen2, EWS-FLI1 expression: low (doxycycline-induced shRNA knockdown).
[11] abbreviates: 25 µM, library screen: screen1, EWS-FLI1 expression: high (no doxycycline).
[12] abbreviates: 25 µM, library screen: screen1, EWS-FLI1 expression: low (doxycycline-induced shRNA knockdown).

In the case of `N#CC(C#N)=Cc1ccc(O)c(O)c1`, the “cell viability (log2)” value runs as follows: under setting [1], 0.0488 (inactive); under setting [2], -0.0484 (inactive); under setting [3], 0.042 (inactive); under setting [4], -0.0954 (inactive); under setting [5], 0.172 (inactive); under setting [6], 0.124 (inactive). Further, the “cell viability (log2)” value under setting [7] was 0.0531 (inactive); the “cell viability (log2)” value under setting [8] was -0.000697 (inactive); the “cell viability (log2)” value under setting [9] was 0.143 (inactive); the “cell viability (log2)” value under setting [10] was 0.061 (inactive); the “cell viability (log2)” value under setting [11] was -0.0656 (inactive); the “cell viability (log2)” value under setting [12] was 0.016 (inactive).
Consider `COc1cc(C=C(C#N)C#N)cc(O)c1O`, for which the “cell viability (log2)” value under setting [5] was 0.15 (inactive), the “cell viability (log2)” value under setting [6] is 0.104 (inactive), the “cell viability (log2)” value under setting [9] is 0.12 (inactive) and the “cell viability (log2)” value under setting [10] was 0.124 (inactive).
For the compound `N#CC(C#N)=Cc1ccc(O)cc1`, the “cell viability (log2)” value under setting [1] was 0.0481 (inactive); the “cell viability (log2)” value under setting [2] was 0.0237 (inactive); the “cell viability (log2)” value under setting [3] was 0.0596 (inactive); the “cell viability (log2)” value under setting [4] was 0.0262 (inactive); the “cell viability (log2)” value under setting [7] is 0.0426 (inactive); the “cell viability (log2)” value under setting [8] was 0.0755 (inactive). Further, the “cell viability (log2)” value reads like this: under setting [11], 0.0734 (inactive); under setting [12], 0.0191 (inactive).
`N#CC(C#N)=Cc1ccc([N+](=O)[O-])c(O)c1`: the “cell viability (log2)” value is 0.298 under setting [1]; 0.0132 (inactive) under setting [2]; 0.311 under setting [3]; -0.0619 (inactive) under setting [4]; 0.0683 (inactive) under setting [5]; 0.016 (inactive) under setting [6]. Further, the “cell viability (log2)” value was -0.131 (active) under setting [7]; -0.169 (active) under setting [8]; -0.559 (active) under setting [9]; -0.298 (active) under setting [10]; -0.408 (active) under setting [11]; -0.158 (active) under setting [12].
Consider `N#CC(C#N)=Cc1cc(O)c(O)c(O)c1`, for which the “cell viability (log2)” value runs as follows: under setting [1], -0.0494 (inactive); under setting [2], 0.0428 (inactive); under setting [3], 0.0608 (inactive); under setting [4], -0.0659 (inactive); under setting [5], 0.269 (inactive); under setting [6], 0.131 (inactive). Besides, the “cell viability (log2)” value reads like this: under setting [7], -0.0151 (inactive); under setting [8], 0.0163 (inactive); under setting [9], 0.19 (inactive); under setting [10], 0.0774 (inactive); under setting [11], 0.0348 (inactive); under setting [12], 0.1 (inactive).
For `N#CC(C#N)=Cc1cc(O)c(O)c([N+](=O)[O-])c1`, the “cell viability (log2)” value was 0.235 (inactive) under setting [1]; -0.0184 (inactive) under setting [2]; 0.283 under setting [3]; 0.00958 (inactive) under setting [4]; -0.167 (active) under setting [7]; -0.0107 (inactive) under setting [8]. For the same compound, the “cell viability (log2)” value is -0.153 (active) under setting [11] and 0.176 (inactive) under setting [12].
With `C[N+](C)(C)CCOC(=O)CBr`, the “cell viability (log2)” value is, setting by setting: under setting [5], 0.173 (inactive); under setting [6], 0.097 (inactive); under setting [9], 0.0892 (inactive); under setting [10], 0.139 (inactive).
Turning to `COc1ccc2c(c[n+](C)c3c4cc5c(cc4ccc23)OCO5)c1OC`, the “cell viability (log2)” value is 0.273 (inactive) under setting [5], 0.121 (inactive) under setting [6], 0.106 (inactive) under setting [9] and 0.0124 (inactive) under setting [10].
Take `CN1CC[C@@]23CCCC[C@@H]2[C@@H]1Cc1ccc(O)cc13`: the “cell viability (log2)” value under setting [5] is 0.228 (inactive), the “cell viability (log2)” value under setting [6] was 0.105 (inactive), the “cell viability (log2)” value under setting [9] is 0.167 (inactive) and the “cell viability (log2)” value under setting [10] was 0.081 (inactive).
On to `C[C@]12CCC(=O)C=C1CCc1ccc(O)cc12`, for which the “cell viability (log2)” value under setting [3] is 0.081 (inactive), the “cell viability (log2)” value under setting [4] is -0.029 (inactive), the “cell viability (log2)” value under setting [7] is 0.111 (inactive) and the “cell viability (log2)” value under setting [8] was 0.113 (inactive).
`CC(C)c1cc2c(c(O)c1O)[C@@]1(C(=O)O)CCCC(C)(C)[C@@H]1CC2`: the “cell viability (log2)” value under setting [3] was 0.0242 (inactive), the “cell viability (log2)” value under setting [4] was 0.0347 (inactive), the “cell viability (log2)” value under setting [7] is 0.115 (inactive) and the “cell viability (log2)” value under setting [8] was 0.191 (inactive).
